Compound activity as filed in PubChem.
FH mod: Identification of activators of human fumarate hydratase by quantitative high-throughput screening; Fumarate hydratase, mitochondrial (Homo sapiens), P07954; FH coupled MDH/diaphorase resazurin fluorescence, 15 min; Potency, µM (doses to about 79.9 µM), for inactives: at the highest dose activity change, negative = inhibition, hits mostly inhibitors; 54,000 compounds, 0.22% hits; AID 1347055, 2019; further: potency means the concentration at half of the fitted maximal effect; on the % scale 0 is the no-effect control and ±100 the full control effect; the screen sought activators but most active calls are inhibition curves; nearly all actives have a fitted effect of over 45% in size
PTAP-TSG101 blk: blocks PTAP binding to human TSG101, validation; 44,000 tested, under 10 active; Fluorescence polarization, FITC-PTAP peptide/Tsg101, 20 min; Potency, µM (highest dose often 115 µM), usual class: inhibitors; further: potency means the concentration at half of the fitted maximal effect; 0% is about no effect
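The Tsg101 binding domain, at 10 uM final, is mixed with compound and a FITC peptide bearing the PTAP motif (50 nM final). After 20 min at r.t., polarization is measured; actives defined by CRC class, efficacy cut-off 60% inhibition.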
NTMT1 inh: inhibitors of human N-terminal methyltransferase NTMT1. Q9BV86. NTMT1 MTase-Glo SAH luminescence, purified enzyme. Potency, µM (series often up to 114 µM), inactives show at the top dose activity change, negative = inhibition, hits mostly inhibitors. 59,000 compounds, 2.5% hits;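 further: potency means the concentration at half of the fitted maximal effect; plate controls were DMSO vehicle for no effect and no enzyme for full effect; nearly all actives have a fitted effect of over 65% in size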
Target sequence (Q9BV86 whole entry, looked up): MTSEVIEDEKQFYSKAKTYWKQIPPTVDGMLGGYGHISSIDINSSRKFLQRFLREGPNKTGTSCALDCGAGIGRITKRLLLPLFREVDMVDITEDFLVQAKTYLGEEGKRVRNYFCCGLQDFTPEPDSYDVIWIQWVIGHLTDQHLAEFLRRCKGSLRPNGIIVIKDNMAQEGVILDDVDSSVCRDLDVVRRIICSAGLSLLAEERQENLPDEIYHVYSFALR
GALK inhibitor: inhibitors of human galactokinase (GALK). Potency, µM (titrated, usually from 57.5 µM), inactives show at the top dose activity, negative = inhibition, hits mostly inhibitors. AID 1347072. P51570. recombinant GALK, Kinase-Glo ATP luminescence, 1 h. 44,000 tested, under 10 active;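 further: plate controls were full GALK reaction for no effect and reaction lacking GALK for full effect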
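5 nM GALK with 35 µM ATP and 100 µM galactose in HEPES pH 8.0, MgCl2, NaCl, DTT, BSA; 1 h RT reaction, remaining ATP detected by Kinase-Glo Plus luminescence after 10 min; qHTS concentration series.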
GALC G270D up: raises human GALC G270D mutant activity in cells | 45,000 compounds, 0.1% hits | P54803 | 145M-Twi-hGALC-G270D cells (Twitcher mouse brain line with human GALC G270D), HMU-beta-Gal fluorescence, 48 h | Potency, µM (doses to about 57.5 µM), hits mostly activators | AID 1159614; further: potency means the concentration at half of the fitted maximal effect; 0% is about no effect; nearly all actives have a fitted effect of over 65% in size
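Fluorogenic HMU-b-Gal hydrolysis (0.1 mM final, pH 5.2 citrate-phosphate with 1 mg/mL sodium taurocholate; carbonate stop buffer) measures mutant GALC activity after compound treatment of live 145M-Twi Twitcher brain cells stably carrying human GALC-G270D, with wild-type GALC line alongside; activation sought.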
B2AR arrestin ag: ADRB2 beta-arrestin recruitment | AID 1347077 | P07550 | 44,000 tested, under 10 active | Potency, µM (highest dose often 46.1 µM), most hits filed as activators | HTLA Tango cells, beta-arrestin recruitment, luciferase luminescence, 18 h;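 further: potency means the concentration at half of the fitted maximal effect; 0% = DMSO and full agonism = EC100 isoproterenol or metaproterenol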
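Tango cells expressing recombinant beta2-AR and beta-arrestin were treated with compounds (up to 46 microM titration) in DMEM with 1% FBS for 18 hr at 37 degrees C. Beta-arrestin recruitment drove tTA-dependent luciferase, read by luminescence; curves were fitted and classed.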
DYRK1A inh: blocks recombinant human DYRK1A kinase activity; Potency, µM (doses to about 76.9 µM), for inactives: at the highest dose activity change, negative = inhibition, actives largely listed as inhibitors; AID 2705; recombinant DYRK1A, Kinase-Glo ATP depletion luminescence; 100 compounds, 80% hits; shares compounds with NTMT1 inh
NNMT counter: blocks human NNMT methyltransferase; Potency, µM (highest dose often 57.1 µM), for the others: top-dose activity, negative = inhibition, usual class: inhibitors; shares compounds with NTMT1 inh; 120 compounds, 10% hits; NNMT MTase-Glo luminescence, SAH detection
Target sequence (P40261 whole entry, looked up): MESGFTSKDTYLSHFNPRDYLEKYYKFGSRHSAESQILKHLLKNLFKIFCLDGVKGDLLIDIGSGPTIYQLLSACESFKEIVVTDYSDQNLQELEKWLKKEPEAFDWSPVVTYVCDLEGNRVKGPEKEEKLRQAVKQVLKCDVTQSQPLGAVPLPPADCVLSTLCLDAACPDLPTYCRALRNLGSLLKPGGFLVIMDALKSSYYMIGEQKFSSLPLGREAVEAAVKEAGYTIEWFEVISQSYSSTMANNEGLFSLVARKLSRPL
* hit, by the source's call; i = inactive; u = inconclusive; x = not tested or not shown; [ ] = remark or other dose. Many of the other results were omitted from the sample, so hits are more common in it than they were. The call rests on the fitted dose curve; in most records, active means well fitted curve in the direction sought with a large enough effect; inconclusive means small, poorly fitted or top-dose-only effect, or another doubt; inactive means no such curve, though single readings can be large; an effect the other way counts as inactive or inconclusive.

SMILES	FH mod	PTAP-TSG101 blk	NTMT1 inh	GALK inhibitor	GALC G270D up	B2AR arrestin ag	NNMT counter	others
CCN(CCNC(=O)Nc1ccccc1Br)c1cccc(C)c1	-3.6%	x	6.7%[57.5 µM]	x	x	x	x
N#Cc1ccc(-c2c(-c3ncn[nH]3)sc(N3CCOCC3)c2C#N)c(F)c1	7.0%	x	-8.2%	x	x	x	x
Cc1ccc(-c2ccc3ncc4c(c3n2)n(C2CCN(C(=O)[C@H](C)O)CC2)c(=O)n4C)cn1	-4.0%	x	15.8µM*	x	x	x	u
CNc1oc(-c2ccc3c(c2)OCCO3)nc1C#N	x	x	-10.1%[57.5 µM]	x	x	x	x
CCOc1cc2ncc(C#N)c(Nc3ccc(F)c(Cl)c3)c2cc1NC(=O)/C=C/CN(C)C	-29.3%	x	1.12µM*	x	x	x	15.8µM*
CCCSc1ccc2nc(NC(=O)OC)[nH]c2c1	0.0%[53.3 µM]	x	11.1%[57.5 µM]	x	i	x	x
COc1ccc2cc3c(NC(=O)c4ccco4)nn(C)c3nc2c1	-8.4%	x	-11.4%[57.5 µM]	x	x	x	-12.0%
CC(=O)Nc1sc2c(c1-c1ccc3nonc3c1)CCNC2	x	x	4.4%	x	x	x	x
O=C(OC1C=C(CO)C2C(OC3OC(CO)C(O)C(O)C3O)OC=CC12)c1ccc(O)cc1 (stereo unspecified)	-9.3%[53.3 µM]	x	10.7%[29.8 µM]	x	x	x	x
COc1cc2ncnc(Nc3cccc(I)c3)c2cc1OC	-3.7%	x	22.4µM*	x	x	x	u
CC1(C)CCCC2(C)c3c4c(c(=O)oc(=O)c3=CCC12)=CCC1C(C)(C)CCCC41C (stereo unspecified)	1.1%[53.3 µM]	x	16.1%[29.8 µM]	x	x	x	x
COc1ccc2nc(-c3cc(OC)c(OC)c(OC)c3)cc(C(=O)NCC(=O)Nc3ccc(C(C)=O)cc3)c2c1	-15.2%	x	4.6%[57.5 µM]	x	x	x	u
COc1cccc(OCCCN)c1-c1cc(Nc2cnc(C#N)cn2)n[nH]1	4.3%	x	8.91µM*	x	x	x	-10.7%
COc1cc2ncnc(Nc3cccc(O)c3)c2cc1OC	-5.7%	x	-9.5%[57.5 µM]	x	x	x	x
C[C@@H](Oc1cc(-c2cnn(C3CCNCC3)c2)cnc1N)c1c(Cl)ccc(F)c1Cl	-8.0%	x	17.8µM*	x	x	x	u
Cc1nc(CNc2ncnc3ccc(-c4ccoc4C)cc23)cs1	x	x	-2.7%	x	x	x	x	DYRK1A inh=7.33µM*
Cc1nc(CNc2ncnc3ccc(-c4sc(C)nc4C)cc23)cs1	x	x	u	x	x	x	x	DYRK1A inh=8.23µM*
